# Columns and labels:
# Conditions in all cases: concentration: 1 μM, replicates: in singlicate; n = 1
# BMX = tested on: BMX
# BRAF = tested on: BRAF
# BRK = tested on: T1, BRK
# T1 construct: gene PTK6
# BRSK1 = tested on: BRSK1
# BRSK2 = tested on: BRSK2
# BTK = tested on: BTK
# BUB1 = tested on: BUB1
# CAMK1B = tested on: CAMK1B
# CAMK1D = tested on: CAMK1D
# CAMK1G = tested on: CAMK1G
# 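Further: KINOMEscan kinase panel screen.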
SMILES,%Inh (BMX),%Inh (BRAF),%Inh (BRK),%Inh (BRSK1),%Inh (BRSK2),%Inh (BTK),%Inh (BUB1),%Inh (CAMK1B),%Inh (CAMK1D),%Inh (CAMK1G)
COc1cccc(CC(=O)N2CCc3cc(-c4cn(C)c5ncnc(N)c45)ccc32)c1 [GSK2608899],0%,6%,53%,8%,0%,0%,0%,43%,19%,20%
N#CC1(c2cccc(C(=O)Nc3cccc(Oc4ccc5nc(NC(=O)C6CC6)sc5n4)c3)c2)CC1,0%,99.9%,18%,13%,0%,6%,0%,0%,2%,0%
Cc1ccc(-c2ccc3occ(-c4ccc(S(C)=O)cc4)c3c2)nn1 (centres unmarked),0%,0%,0%,0%,0%,0%,5%,14%,15%,7%
O=C(Nc1n[nH]c2nc(-c3ccccc3O)ccc12)C1CC1 [SB-711880],0%,0%,0%,38%,19%,0%,2%,9%,4%,0%
CN(c1ccc2c(c1)nc(NCc1ccccc1)n2C)c1ccnc(Nc2ccc(CS(C)(=O)=O)cc2)n1.Cl [GW811603],0%,96.8%,79%,0%,0%,64%,0%,46%,5%,0%
Cl.Cl.NCC(NC(=O)c1cc(-c2cccnc2)c(-c2ccnc3[nH]ccc23)s1)c1ccccc1 (centres unmarked) [GSK1323434],36%,21%,7%,5%,0%,0%,77%,7%,18%,3%
COc1ccc(C)c(Nc2ccnc(Nc3ccc(-c4cnc[nH]4)cc3)n2)c1.Cl [GW784041],46%,0%,20%,8%,9%,0%,0%,0%,25%,8%
CC(C)NCC(Cc1ccccc1)NC(=O)c1cc(Br)c(-c2ccnc3[nH]ccc23)s1.Cl.Cl (centres unmarked) [GSK1383281],5%,0%,0%,0%,0%,0%,43%,29%,27%,0%
NCCC(NC(=O)c1cc(Br)c(-c2ccnc3[nH]ccc23)s1)c1ccccc1.O=C(O)C(F)(F)F.O=C(O)C(F)(F)F (centres unmarked) [GSK1307810],25%,0%,34%,1%,19%,24%,68%,52%,34%,21%
Cc1cccc(Nc2nc(NCCN)ncc2C(N)=O)c1 [GSK1292139],0%,3%,0%,10%,0%,0%,66%,98.1%,84%,23%
O=C1NC(=O)C(c2ccccc2Cl)=C1Nc1cccc(Cl)c1 [SB-342409],19%,0%,22%,0%,0%,0%,22%,3%,21%,18%
COC(=O)Nc1nc2cc(Oc3ccc(NC(=O)Nc4cccc(SC)c4)cc3)ccc2[nH]1.Cl [GW697999],0%,83%,15%,3%,10%,2%,44%,0%,7%,0%
COc1cccc(NC(=O)NCCNc2ccnc(Nc3ccc(F)cc3)n2)c1 [GSK1379879],4%,0%,30%,0%,0%,0%,58%,0%,8%,0%
Nc1ncnc2scc(-c3ccc(NC(=O)Cc4cc(F)ccc4F)cc3)c12.O=C(O)C(F)(F)F [SB-731254-M],0%,4%,6%,2%,38%,0%,0%,0%,11%,15%
CCn1cnc2c(NCc3ccccc3)ncnc21 [SKF-96418],0%,9%,0%,0%,0%,0%,50%,0%,1%,0%
COC(=O)Nc1nc2ccc(Oc3ccc(NC(=O)Nc4cc(C(F)(F)F)ccc4F)cc3)cc2[nH]1.Cl [GW654607],0%,62%,20%,0%,0%,0%,13%,51%,0%,0%
CCOc1nccc(-c2c(-c3ccc(F)cc3)ncn2C2CCNCC2)n1 [SB-249175],12%,5%,0%,0%,11%,34%,27%,31%,0%,1%
